“And” between values parts separate entries of the source, which are not always exact repeats. Equal values may be shown once. Inconclusive results are not listed. Where a call stands in place of a potency, no number is given. More than one record can exist for a structure, and the calls need not agree. The source made the active and inactive calls. Unless noted, the call rests on the fitted dose curve; in most records, active means well fitted curve in the direction sought with a large enough effect; inconclusive means small, poorly fitted or top-dose-only effect, or another doubt; inactive means no such curve, though single readings can be large; an effect the other way counts as inactive or inconclusive.
Experiments:
[1] = Validation screen for small molecules that induce DNA re-replication in MCF 10A normal breast cells (AID 463097); further: nearly all actives have a fitted effect of over 60% in size
In short: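 MCF 10A cells exposed to compound 48 hr at 37 C, 5% CO2, then Hoechst-stained 40 min. Laser-scanning imaging of nuclear DNA content (405 nm ex, 500-530 nm em); re-replication scored as rise in nuclei with elevated fluorescence intensity.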

[2] = molecular target: Ubiquitin carboxyl-terminal hydrolase 2 (Homo sapiens) (UniProt O75604); experiment: qHTS Validation Assay for Inhibitors of Ubiquitin-specific Protease USP2a Using CHOP2 as the Reporter (AID 463106)
In short: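 Inhibition is expressed relative to NEM as the full-inhibition control, with concentration-response curves classed by fit quality, magnitude and activity. Enzyme (USP2 core, 10nM) meets 25nM Ub-CHOP2 after compound preincubation; readings are taken at 60min.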

[3] = molecular target: DNA polymerase III PolC-type (Bacillus subtilis (strain 168)) (UniProt P13267); experiment: qHTS Validation Assay for the Inhibitors of DNA Replication in Gram-Positive Bacteria (AID 485295); further: potency means the concentration at half of the fitted maximal effect
In short: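 Reconstituted B. subtilis Pol III holoenzyme (PolC, beta clamp, SSB, primase) preincubated with compound, then M13Gori single-stranded circular template with dNTPs/NTPs added; room temperature reaction. Stopped with EDTA/PicoGreen; dsDNA fluorescence read, EDTA as full-inhibition control.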

[4] = molecular target: Tumor susceptibility gene 101 protein (Homo sapiens) (UniProt Q99816); experiment: qHTS Validation Assay for Iinhibitors of HIV-1 Budding by Blocking the Interaction of PTAP/TSG101 (AID 485342; calls by dose curve)
In short: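 Tsg101 binding domain (10 uM) with FITC-labeled PTAP peptide (50 nM) in HEPES pH 7.5 buffer, 20 min at r.t. with compounds. Binding measured by fluorescence polarization.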

[5] = molecular target: Beta-2 adrenergic receptor (Homo sapiens) (UniProt P07550); experiment: qHTS validation assay of beta-arrestin-biased ligands of beta2-adrenergic receptor (AID 485366)
In short: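 qHTS, Tango cells, 1500 cells/well, DMEM + 1% FBS. Cpd 18 hr at 37 degrees C. Luciferin/ATP/CoA detection mix, 15 min RT, luminescence read. %Activity from corrected signal; CRC fit, curve class.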

[6] = Quantitative high throughput screen for delayed death inhibitors of the malarial parasite plastid, 96 hour incubation (AID 488745); further: nearly all actives have a fitted effect of over 70% in size; further: potency means the concentration at half of the fitted maximal effect
In short: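 Decreased firefly luciferase luminescence indicates inhibited growth of reporter-integrated P. falciparum after two generations (96 h, 37 C, 5% CO2). Infected erythrocytes at 0.1% parasitemia, 2% hematocrit, in Albumax-supplemented RPMI 1640.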

[7] = molecular target: Thioredoxin reductase 1, cytoplasmic (Rattus norvegicus) (UniProt O89049); experiment: qHTS Assay for Substrates of Mammalian Selenoprotein Thioredoxin Reductase 1 (TrxR1) (AID 488772);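 further: series mostly up to about 57 µM; a drop in NADPH fluorescence below the no-compound background marks a TrxR1 substrate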
In short: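 In this dual-purpose format, potential substrates are identified from the first fluorescence read after selenite addition, not from the 8-minute delta. Rat enzyme is preincubated with NADPH and then with compound at ~22 deg C.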

[8] = molecular target: Thioredoxin reductase 1, cytoplasmic (Rattus norvegicus) (UniProt O89049); experiment: qHTS Assay for Inhibitors of Mammalian Selenoprotein Thioredoxin Reductase 1 (TrxR1) (AID 488773); conditions: Potency: inhibition; further: nearly all actives have a fitted effect of over 40% in size; further: potency means the concentration at half of the fitted maximal effect
In short: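 Inhibition is scored from the loss of NADPH fluorescence between first and last reads of an 8-min kinetic run. Selenite (400 uM) was the substrate, added after 15 min compound preincubation at room temperature.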

[9] = molecular target: Flap endonuclease 1 (Homo sapiens) (UniProt P39748); experiment: qHTS Validation Assay for the Inhibitors of Human Flap endonuclease 1 (FEN1) (AID 488816); further: potency means the concentration at half of the fitted maximal effect
In short: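 Steps: add FEN1 (10 nM reagent) or buffer only; pin compounds; hold 15 min at room temperature; start with substrate, 50 nM final; read at 0 and 15 min; correct, normalize and fit a four-parameter Hill curve.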

[10] = molecular target: M-phase phosphoprotein 8 (Homo sapiens) (UniProt Q99549); experiment: qHTS Validation Assay for Inhibitors for MPP8 Chromodomain Interactions with Methylated Histone Tails (AID 488949); further: nearly all actives have a fitted effect of over 55% in size; further: potency means the concentration at half of the fitted maximal effect
In short: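 MPP8 (50 nM) was pre-bound to 50 nM biotinylated H3(1-18)K9me3 peptide in PBS pH 7.4 with 0.01% Tween-20. Compounds were then added for 30 min at room temperature, and complex disruption was read by AlphaScreen with streptavidin donor and nickel-chelate acceptor beads.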

[11] = molecular target: Chromobox protein homolog 1 (Homo sapiens) (UniProt P83916); experiment: qHTS Validation Assay for Inhibitors of HP1-beta Chromodomain Interactions with Methylated Histone Tails (AID 488953); further: nearly all actives have a fitted effect of over 50% in size; further: potency means the concentration at half of the fitted maximal effect
In short: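 AlphaScreen proximity signal from streptavidin donor and nickel chelate acceptor beads (final 10 ug/mL) after 30 min dark incubation. Compounds had 30 min at room temperature with preformed complex of 50 nM HP1-beta and 50 nM b-H3(1-18)K9me3 in PBS pH 7.4 with 0.01% Tween-20.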

[12] = molecular target: Methanococcus maripaludis chaperonin (MmCpn) (UniProt Q6LX38); experiment: High-Throughput Screening for Modulators of Cytosolic Chaperonin Activity: MmCpn Primary Screen (AID 488978);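 further: 50 nM MmCpn enzyme hydrolysing 30 µM ATP at 37 °C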
In short: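 MmCpn at 50 nM final was preincubated 5 min at RT with compound. ATP was then added at 30 uM final for 10 min at 37 C. ADP formed was detected by Transcreener HTRF (665/590 nm).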

[13] = molecular target: Transient receptor potential cation channel subfamily V member 1 (Homo sapiens) (UniProt Q8NER1); experiment: HTS Assay for Compounds that Act as Enhancers of the Vanilloid Receptor 1 (AID 488979)
In short: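 TRPV1-expressing cells loaded with Fluo-8 calcium dye; compounds added and calcium influx read kinetically for 3 min (agonist phase), then capsaicin at EC20 added and read 2 min more for enhancement. Fluorescence ex 480/em 520 nm.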

[14] = molecular target: Thyrotropin receptor (Homo sapiens) (UniProt P16473); experiment: qHTS Assay for Antagonists of the Thyroid Stimulating Hormone Receptor (AID 488980); further: series mostly up to about 58 µM
In short: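 TSHR-transfected HEK293 cells (2000/well) in HEPES-buffered HBSS with 70 uM RO 20-1724 were stimulated with 4 nM TSH (EC80, final) in the presence of compound. cAMP was measured by HTRF competition after lysis and 30 min at RT.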

[15] = molecular target: D(1A) dopamine receptor (Homo sapiens) (UniProt P21728); experiment: HTS Assay for Allosteric Agonists of the Human D1 Dopamine Receptor: Primary Screen for Agonists (AID 488981)
In short: (§1)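 Tetracycline-induced HEK293 T-REx cells force-coupled to calcium signalling were incubated overnight at 30 C and dye-loaded at room temperature. Calcium flux over 180 s after compound addition flagged agonists; a further 180 s read after EC20 dopamine flagged potentiators.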

[16] = molecular target: D(1A) dopamine receptor (Homo sapiens) (UniProt P21728); experiment: HTS Assay for Allosteric Agonists of the Human D1 Dopamine Receptor: Primary Screen for Potentiators (AID 488982)
In short: as §1

[17] = Cytometry Cell-Based qHTS for Inhibitors of the mTORC1 Signaling Pathway in MEF cells (AID 2668); further: potency means the concentration at half of the fitted maximal effect
In short: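 MEFs (Tsc2-/-, p53-/- stably expressing WT Tsc2) treated 24 h at 37 degree Celsius, fixed, stained with Alexa-488 anti-phospho-rpS6 Ser235/236 and propidium iodide; Acumen laser scanning. Reported as % positive cells, phospho-S6 normalized to PI.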

[18] = Quantitative high throughput screen for delayed death inhibitors of the malarial parasite plastid, 48 hour incubation (AID 488752); further: nearly all actives have a fitted effect of over 65% in size; further: potency means the concentration at half of the fitted maximal effect
In short: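 One-generation (48 h) growth assay: a decrease in luciferase signal from an integrated reporter in P. falciparum-infected red cells (0.1% parasitemia, 2% hematocrit) after compound exposure at 37 C indicates parasite inhibition.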

[19] = qHTS Validation Assay to Find Inhibitors of Chronic Active B-Cell Receptor Signaling (AID 485345; active means well fitted curve in the direction sought with a large enough effect in the main read-out, with a control signal flat, not every such curve was filed as active)
In short: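 TMD8 ABC-DLBCL cells with dox-inducible green luciferase–IκBα fusion and red native luciferase; compounds 46 uM–3 nM, 4 h at 37C with doxycycline in 0.5% FBS IMDM. Green/red ratio normalized to basal and 10 uM MG-132.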

[20] = molecular target: ATP-dependent 6-phosphofructokinase (Trypanosoma brucei brucei) (UniProt O15648); experiment: qHTS Validation Assay to Find Inhibitors of T. brucei phosphofructokinase (AID 485368); further: potency means the concentration at half of the fitted maximal effect
In short: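 Luminescent ADP detection measures PFK turnover of fructose-6-phosphate (0.5 mM) with ATP (0.1 mM) at pH 8.0. Reaction runs 45 min at room temperature with 1.25 nM enzyme; inhibitors tested as titrations up to 57 uM.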

Sequence of Thioredoxin reductase 1, cytoplasmic (Rattus norvegicus) (O89049 whole entry, looked up): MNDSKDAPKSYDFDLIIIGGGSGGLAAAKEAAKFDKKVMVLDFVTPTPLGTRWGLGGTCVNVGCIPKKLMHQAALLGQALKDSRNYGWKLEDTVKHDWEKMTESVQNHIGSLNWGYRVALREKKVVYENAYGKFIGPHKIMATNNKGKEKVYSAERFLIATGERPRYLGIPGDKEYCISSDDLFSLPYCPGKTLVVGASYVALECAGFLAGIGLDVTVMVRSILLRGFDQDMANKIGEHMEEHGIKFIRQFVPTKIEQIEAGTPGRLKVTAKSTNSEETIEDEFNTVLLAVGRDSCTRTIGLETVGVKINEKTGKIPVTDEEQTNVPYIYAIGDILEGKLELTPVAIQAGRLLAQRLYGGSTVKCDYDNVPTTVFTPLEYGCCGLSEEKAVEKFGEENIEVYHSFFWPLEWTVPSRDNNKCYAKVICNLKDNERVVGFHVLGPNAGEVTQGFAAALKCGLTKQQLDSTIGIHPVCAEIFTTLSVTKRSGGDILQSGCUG
Sequence of M-phase phosphoprotein 8 (Homo sapiens) (Q99549 whole entry, looked up): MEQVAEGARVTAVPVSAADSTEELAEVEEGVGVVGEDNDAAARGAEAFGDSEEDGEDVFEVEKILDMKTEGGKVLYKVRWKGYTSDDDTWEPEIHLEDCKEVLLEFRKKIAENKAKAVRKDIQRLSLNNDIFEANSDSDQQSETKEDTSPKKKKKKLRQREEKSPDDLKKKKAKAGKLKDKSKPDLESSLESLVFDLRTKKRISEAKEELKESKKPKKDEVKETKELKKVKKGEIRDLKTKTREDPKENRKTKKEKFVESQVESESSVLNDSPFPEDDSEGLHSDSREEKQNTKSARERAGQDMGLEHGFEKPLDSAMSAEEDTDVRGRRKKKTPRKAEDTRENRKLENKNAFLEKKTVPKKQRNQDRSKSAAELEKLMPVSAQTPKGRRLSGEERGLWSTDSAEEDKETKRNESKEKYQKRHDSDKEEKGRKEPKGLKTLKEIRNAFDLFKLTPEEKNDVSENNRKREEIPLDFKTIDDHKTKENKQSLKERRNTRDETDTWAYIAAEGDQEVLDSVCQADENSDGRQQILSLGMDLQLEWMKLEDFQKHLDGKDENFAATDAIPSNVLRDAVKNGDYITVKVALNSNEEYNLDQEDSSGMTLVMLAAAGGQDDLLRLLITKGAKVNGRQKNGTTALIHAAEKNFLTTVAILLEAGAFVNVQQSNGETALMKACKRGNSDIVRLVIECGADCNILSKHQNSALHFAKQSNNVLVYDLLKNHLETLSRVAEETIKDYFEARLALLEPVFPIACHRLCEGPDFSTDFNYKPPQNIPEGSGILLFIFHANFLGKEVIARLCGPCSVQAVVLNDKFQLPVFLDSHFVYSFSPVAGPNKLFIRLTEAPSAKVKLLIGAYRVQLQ
Sequence of Ubiquitin carboxyl-terminal hydrolase 2 (Homo sapiens) (O75604 whole entry, looked up): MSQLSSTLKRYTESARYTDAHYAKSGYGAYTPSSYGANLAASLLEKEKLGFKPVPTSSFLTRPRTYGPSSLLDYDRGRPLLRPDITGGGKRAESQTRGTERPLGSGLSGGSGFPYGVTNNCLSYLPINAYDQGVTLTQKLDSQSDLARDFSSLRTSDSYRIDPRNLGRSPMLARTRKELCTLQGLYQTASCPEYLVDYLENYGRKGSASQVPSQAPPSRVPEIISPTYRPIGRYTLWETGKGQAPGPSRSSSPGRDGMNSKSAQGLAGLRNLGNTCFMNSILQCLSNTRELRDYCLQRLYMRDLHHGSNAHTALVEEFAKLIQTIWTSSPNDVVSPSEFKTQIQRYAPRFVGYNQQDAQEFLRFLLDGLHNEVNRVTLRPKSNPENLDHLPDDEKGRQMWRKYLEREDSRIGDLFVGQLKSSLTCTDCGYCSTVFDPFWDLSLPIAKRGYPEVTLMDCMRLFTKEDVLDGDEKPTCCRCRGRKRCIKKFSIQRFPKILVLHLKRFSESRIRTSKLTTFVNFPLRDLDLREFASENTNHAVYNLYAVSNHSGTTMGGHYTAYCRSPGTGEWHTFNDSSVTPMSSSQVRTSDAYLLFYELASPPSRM
Sequence of Beta-2 adrenergic receptor (Homo sapiens) (P07550 whole entry, looked up): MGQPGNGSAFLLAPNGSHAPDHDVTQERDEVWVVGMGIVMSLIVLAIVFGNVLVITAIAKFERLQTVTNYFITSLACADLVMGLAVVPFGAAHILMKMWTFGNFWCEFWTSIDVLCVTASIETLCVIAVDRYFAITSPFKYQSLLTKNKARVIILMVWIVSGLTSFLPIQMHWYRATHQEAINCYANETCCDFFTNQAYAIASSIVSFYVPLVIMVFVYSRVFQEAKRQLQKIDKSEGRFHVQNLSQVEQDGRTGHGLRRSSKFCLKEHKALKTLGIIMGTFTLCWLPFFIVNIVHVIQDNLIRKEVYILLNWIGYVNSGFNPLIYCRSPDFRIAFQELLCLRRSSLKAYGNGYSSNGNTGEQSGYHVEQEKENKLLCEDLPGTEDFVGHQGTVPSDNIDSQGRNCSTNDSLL
Sequence of Transient receptor potential cation channel subfamily V member 1 (Homo sapiens) (Q8NER1 whole entry, looked up): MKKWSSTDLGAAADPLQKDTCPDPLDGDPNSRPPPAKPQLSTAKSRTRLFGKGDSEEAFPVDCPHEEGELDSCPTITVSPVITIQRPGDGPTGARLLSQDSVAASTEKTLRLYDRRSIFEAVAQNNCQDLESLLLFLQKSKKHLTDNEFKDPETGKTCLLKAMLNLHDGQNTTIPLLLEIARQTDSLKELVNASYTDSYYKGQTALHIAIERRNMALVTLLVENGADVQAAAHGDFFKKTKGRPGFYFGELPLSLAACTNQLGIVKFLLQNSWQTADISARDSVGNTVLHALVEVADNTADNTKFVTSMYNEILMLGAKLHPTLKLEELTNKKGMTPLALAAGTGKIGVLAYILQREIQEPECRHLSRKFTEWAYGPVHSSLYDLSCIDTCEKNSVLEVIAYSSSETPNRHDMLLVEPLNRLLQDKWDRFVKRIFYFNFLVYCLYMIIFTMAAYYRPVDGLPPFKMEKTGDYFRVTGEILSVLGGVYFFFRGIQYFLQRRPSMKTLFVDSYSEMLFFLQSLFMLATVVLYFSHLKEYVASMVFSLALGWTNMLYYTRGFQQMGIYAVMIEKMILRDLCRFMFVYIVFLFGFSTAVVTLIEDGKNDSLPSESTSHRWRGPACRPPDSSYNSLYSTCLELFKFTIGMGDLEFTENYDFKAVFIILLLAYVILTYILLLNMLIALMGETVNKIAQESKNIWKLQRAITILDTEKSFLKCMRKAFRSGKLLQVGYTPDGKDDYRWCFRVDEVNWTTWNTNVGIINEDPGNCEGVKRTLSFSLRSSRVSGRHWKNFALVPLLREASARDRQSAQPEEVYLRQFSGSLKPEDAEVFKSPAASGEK
Sequence of D(1A) dopamine receptor (Homo sapiens) (P21728 whole entry, looked up): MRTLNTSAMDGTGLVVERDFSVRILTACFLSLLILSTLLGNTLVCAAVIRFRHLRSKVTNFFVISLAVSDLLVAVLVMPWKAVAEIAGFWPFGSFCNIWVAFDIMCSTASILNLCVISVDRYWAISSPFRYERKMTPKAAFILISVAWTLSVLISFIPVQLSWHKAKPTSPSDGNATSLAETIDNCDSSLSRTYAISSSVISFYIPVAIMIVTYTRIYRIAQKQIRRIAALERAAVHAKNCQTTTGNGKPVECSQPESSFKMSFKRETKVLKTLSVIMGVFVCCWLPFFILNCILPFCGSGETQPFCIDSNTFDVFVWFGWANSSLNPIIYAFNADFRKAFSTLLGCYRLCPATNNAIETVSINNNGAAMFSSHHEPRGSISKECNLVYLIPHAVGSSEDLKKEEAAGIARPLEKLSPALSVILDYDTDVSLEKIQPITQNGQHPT
Sequence of Methanococcus maripaludis chaperonin (MmCpn) (Q6LX38 1-543): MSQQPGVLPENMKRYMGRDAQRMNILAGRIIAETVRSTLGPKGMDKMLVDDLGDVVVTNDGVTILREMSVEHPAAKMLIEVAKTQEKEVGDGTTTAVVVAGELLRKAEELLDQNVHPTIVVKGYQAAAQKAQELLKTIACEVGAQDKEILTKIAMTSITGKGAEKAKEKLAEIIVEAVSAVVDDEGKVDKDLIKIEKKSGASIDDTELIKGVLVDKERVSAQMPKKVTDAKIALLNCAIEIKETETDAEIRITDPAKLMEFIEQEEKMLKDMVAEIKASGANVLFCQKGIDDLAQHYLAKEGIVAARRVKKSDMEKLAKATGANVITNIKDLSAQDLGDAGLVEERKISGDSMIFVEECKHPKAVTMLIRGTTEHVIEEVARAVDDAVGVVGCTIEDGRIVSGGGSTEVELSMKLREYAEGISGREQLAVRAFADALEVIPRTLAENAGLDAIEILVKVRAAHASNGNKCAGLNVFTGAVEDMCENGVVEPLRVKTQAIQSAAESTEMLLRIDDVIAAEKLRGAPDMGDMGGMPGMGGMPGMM
Sequence of Thyrotropin receptor (Homo sapiens) (P16473 whole entry, looked up): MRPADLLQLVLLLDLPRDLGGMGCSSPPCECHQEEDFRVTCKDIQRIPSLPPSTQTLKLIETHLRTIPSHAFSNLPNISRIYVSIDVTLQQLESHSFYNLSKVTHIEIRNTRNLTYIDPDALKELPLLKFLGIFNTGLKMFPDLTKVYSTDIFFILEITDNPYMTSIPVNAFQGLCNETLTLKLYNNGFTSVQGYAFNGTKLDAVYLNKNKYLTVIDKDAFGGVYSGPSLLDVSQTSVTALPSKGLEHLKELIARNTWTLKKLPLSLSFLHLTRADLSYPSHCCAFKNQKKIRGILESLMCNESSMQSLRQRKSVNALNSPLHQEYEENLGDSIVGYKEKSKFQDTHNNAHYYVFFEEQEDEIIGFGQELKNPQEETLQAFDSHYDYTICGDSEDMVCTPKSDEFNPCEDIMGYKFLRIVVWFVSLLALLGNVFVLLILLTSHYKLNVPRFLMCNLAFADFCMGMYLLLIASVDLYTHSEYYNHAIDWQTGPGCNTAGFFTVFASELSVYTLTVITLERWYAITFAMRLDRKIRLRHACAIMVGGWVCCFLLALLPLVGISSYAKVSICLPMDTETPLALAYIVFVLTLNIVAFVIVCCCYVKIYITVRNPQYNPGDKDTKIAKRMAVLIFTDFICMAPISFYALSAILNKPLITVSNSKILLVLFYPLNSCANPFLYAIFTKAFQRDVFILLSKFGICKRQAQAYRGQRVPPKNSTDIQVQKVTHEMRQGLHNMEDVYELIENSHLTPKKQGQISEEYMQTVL

SMILES | Potency [1] | outcome [2] | Potency [3] | outcome [4] | outcome [5] | Potency [6] | outcome [7] | Potency [8] | Potency [9] | Potency [10] | Potency [11] | outcome [12] | outcome [13] | outcome [14] | outcome [15] | Potency [16] | Potency [17] | Potency [18] | Potency [19] | Potency [20]
O=C1c2ccccc2-c2n[nH]c3cccc1c23 | inactive | inactive | inactive | inactive | inactive | 4.65 µM (active) | inactive | inactive | inactive | inactive | inactive | inactive | inactive | inactive | inactive | inactive | – | – | – | –
CCN(CC)C(=S)SSC(=S)N(CC)CC | – | inactive | inactive | inactive | inactive | – | inactive | – | inactive | 10 µM (active) and inactive | 28.2 µM (active) | inactive | – | inactive | – | – | – | – | – | –
Nc1nc(OCc2ccccc2)c2[nH]cnc2n1 | inactive | inactive | inactive | inactive | inactive | inactive | inactive | inactive | inactive | inactive | inactive | inactive | inactive | inactive | inactive | inactive | inactive | inactive | – | –
Cc1cc(O)c2c(c1)C(=O)c1cc(O)cc(O)c1C2=O | – | inactive | – | inactive | inactive | inactive | inactive | – | – | – | – | inactive | inactive | inactive | inactive | inactive | inactive | inactive | – | –
O=C(NCC1CCCCN1)c1cc(OCC(F)(F)F)ccc1OCC(F)(F)F (stereo not drawn) | inactive | – | – | – | – | inactive | – | – | – | inactive | – | – | inactive | inactive | – | – | – | inactive | – | –
O=c1c(O)c(-c2cc(O)c(O)c(O)c2)oc2cc(O)cc(O)c12 | inactive | – | 15 µM (active) | inactive | inactive | inactive | inactive | 13.4 µM (active) | 1.5 µM (active) | 6.31 µM (active) and 8.44 µM (active) | 14.1 µM (active) | inactive | inactive | inactive | inactive | inactive | – | inactive | inactive | 3.01 µM (active)
CCOC(=O)C(C)Oc1cccc2c(=O)n(CC(=O)Nc3ccc4c(c3)OCCO4)ccc12 (stereo not drawn) | – | inactive | inactive | inactive | inactive | – | inactive | inactive | inactive | inactive | inactive | inactive | – | – | inactive | inactive | inactive | – | – | inactive
O=Nc1c(-c2c(O)[nH]c3cc(Br)ccc23)[nH]c2ccccc12 | inactive | inactive | inactive | inactive | inactive | 4.65 µM (active) | inactive | inactive | inactive | 3.55 µM (active) and 5.97 µM (active) | 2.82 µM (active) | – | inactive | inactive | inactive | inactive | 5.21 µM (active) | 10.4 µM (active) | – | –
Oc1ccc2ccccc2c1SSc1c(O)ccc2ccccc12 | – | – | inactive | inactive | inactive | – | inactive | inactive | inactive | – | 0.006 µM (active) | inactive | – | – | inactive | – | inactive | – | inactive | inactive
Nc1ccn([C@@H]2O[C@H](CO)[C@@H](O)C2O)c(=O)n1 (stereo partly drawn) | – | inactive | inactive | inactive | inactive | – | inactive | inactive | inactive | inactive | inactive | inactive | – | – | inactive | inactive | – | – | inactive | –
COc1cc2c(cc1OC)C1CC(=O)C(CC(C)C)CN1CC2 (stereo not drawn) | – | inactive | inactive | inactive | inactive | – | inactive | inactive | inactive | inactive | inactive | inactive | – | – | inactive | inactive | – | – | – | –

— PubChem BioAssay (NCATS)
